Shown are actives, neighbours in structure and some others; about 28% of the full set was active somewhere.
CYP2C9 activ = human CYP2C9 activators, primary screen, biochemical, luminescence. Cytochrome P450 2C9 (Homo sapiens), P11712. recombinant CYP2C9, luciferin-H conversion; active compounds read high; factor 1 = untreated enzyme, 0 = blocked. activation factor at 5 µM. hit rate 1.4% among 96,000. AID 1024, 2008;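 active = activation factor of 2 or more for CYP2C9 at a 5 µM dose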;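 note: 0 = sulfaphenazole-blocked wells and 1 = vehicle-only wells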
CD11b adhes inh = inhibitors of CD11b/CD18 adhesion to fibrinogen, primary screen, K562 cells, luminescence; Integrin beta-2 (Homo sapiens) + Integrin alpha-M (Homo sapiens), P05107+P11215; ATPlite luminescence; Mn2+ added to activate the integrin; inhibition, % at 10 µM; hit rate 0.54% among 93,000;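 active = primary inhibition of 50% or more at 10 µM, then 40% or more on retest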
Target sequence (P05107 whole entry, looked up, other chains not shown): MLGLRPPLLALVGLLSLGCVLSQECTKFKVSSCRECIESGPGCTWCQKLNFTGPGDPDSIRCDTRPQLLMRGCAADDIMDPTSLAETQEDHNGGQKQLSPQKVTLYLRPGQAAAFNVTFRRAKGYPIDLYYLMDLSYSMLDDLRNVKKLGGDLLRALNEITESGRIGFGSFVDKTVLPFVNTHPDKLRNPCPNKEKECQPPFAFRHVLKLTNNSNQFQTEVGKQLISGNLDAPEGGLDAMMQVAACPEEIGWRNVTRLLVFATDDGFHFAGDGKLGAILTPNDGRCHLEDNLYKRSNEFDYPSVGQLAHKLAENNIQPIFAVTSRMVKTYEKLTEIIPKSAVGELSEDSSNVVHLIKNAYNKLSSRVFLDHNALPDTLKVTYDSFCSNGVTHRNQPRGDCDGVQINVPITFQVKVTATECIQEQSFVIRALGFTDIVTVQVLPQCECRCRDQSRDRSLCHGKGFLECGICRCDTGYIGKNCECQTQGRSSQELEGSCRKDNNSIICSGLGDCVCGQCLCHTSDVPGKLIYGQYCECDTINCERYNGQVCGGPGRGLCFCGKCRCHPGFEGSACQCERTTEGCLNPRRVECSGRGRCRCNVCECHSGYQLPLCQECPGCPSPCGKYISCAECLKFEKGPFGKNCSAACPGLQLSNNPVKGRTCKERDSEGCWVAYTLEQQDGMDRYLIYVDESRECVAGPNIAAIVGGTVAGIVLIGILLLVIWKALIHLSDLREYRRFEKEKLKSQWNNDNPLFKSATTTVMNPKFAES
CYP2C19 activ = human CYP2C19 activators, primary screen, biochemical, luminescence; recombinant CYP2C19, luciferin-H EGE luminescence; active compounds read high; 0 = fully inhibited enzyme, 1 = untreated enzyme; activation factor at 5 µM; 96,000 tested, under 10 active; AID 1025, 2008;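 active = activation factor of at least 2 at 5 µM in the primary screen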;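 note: 0 = wells with 2.5 mM tranylcypromine and 1 = vehicle-only wells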
CD11b adhes enh = enhancers of CD11b/CD18 adhesion to fibrinogen, primary screen, K562 cells, luminescence. Integrin beta-2 (Homo sapiens) + Integrin alpha-M (Homo sapiens), P05107+P11215. hit rate 0.07% among 93,000. activation, % at 10 µM. ATPlite luminescence. AID 1499, 2009;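 active = 10 µM primary screen giving 50% or more activity, confirmed by 40% or more on retest at that dose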
CYP2C19 inh = blockers of cytochrome P450 2C19 activity – biochemical, luminescence, ADME assay, primary screen; P33261; CYP2C19 Supersomes, luciferin-H EGE luminescence, 30 min; inhibition, % at 5 µM; hit rate 21% among 96,000;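 active = CYP2C19 inhibition above a set limit at 5 µM in the primary screen, cut at about 50% in these data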;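 note: plate controls were negative control wells for no effect and 2.5 mM tranylcypromine positive control for full effect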
CYP2C9 inhib = blockers of cytochrome P450 2C9 activity – biochemical, luminescence, ADME assay, primary screen; inhibition, % at 5 µM; P11712; AID 777, 2007; hit rate 20% among 96,000; CYP2C9 Supersomes, luciferin-H conversion;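 active = blocking of liver enzyme CYP2C9 beyond about 50% at 5 µM, limit read from the data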
* hit, by the source's call; · = no result shown.

SMILES	CYP2C9 activ	CD11b adhes inh	CYP2C19 activ	CD11b adhes enh	CYP2C19 inh	CYP2C9 inhib
O=c1[nH]c2cc(Cl)cc(Cl)c2[nH]c1=O	0.9	-7.6	0.9	4.1	6.0	7.8
CCc1cccc2c(C=C(C#N)C#N)cn(CC(=O)N3CCCC3)c12	1	·	1.1	·	-7.5	-3.6
O=C(OCCCN=C1NS(=O)(=O)c2ccccc21)c1ccc(F)cc1	0.6	-16.0	0.9	-2.3	7.0	36.9
O=C(Cc1ccccc1)N1CCCC1c1ccccc1 (stereo unspecified)	0.8	3.9	0.2	-4.4	79.2*	22.2
Cc1[nH]c2ccccc2c1C(=O)CN1CCSCC1	0.6	-5.6	0.2	6.4	77.1*	35.4
COc1cc(OC)cc(-n2nnnc2SCC(=O)N2CCCc3ccccc32)c1	0.8	-31.8	0.5	2.0	49.0	22.5
CC1Cc2nc(SCC(=O)OCc3ccccc3)n(C)c(=O)c2S1 (stereo unspecified)	0.2	7.2	0.1	-3.3	87.1*	76.6*
O=c1[nH]c2ccc(S(=O)(=O)N3CCN(c4ccccc4)CC3)cc2[nH]c1=O	0.9	·	0.6	·	37.7	13.3
Clc1ccc(-c2csc3ncnc(NCCN4CCOCC4)c23)cc1	0.8	-35.1	0.8	3.5	24.1	23.4
O=C(NCCN=C1NS(=O)(=O)c2ccccc21)c1ccncc1	0.5	1.7	1	-1.5	-0.1	51.3*
COCCn1nnnc1C(c1ccccn1)N1CCN(c2cc(Cl)ccc2C)CC1 (stereo unspecified)	0.6	-0.1	0.6	5.7	42.0	41.4
CCCN1Cc2cccc(C(=O)N3CCN(c4cc(Cl)ccc4C)CC3)c2C1=O	0	9.8	0.1	8.1	89.4*	95.6*
COc1ccc(-n2c(SC3CCOC3=O)nc3ccccc32)cc1 (stereo unspecified)	0.6	-4.5	0.5	0.6	50.9*	40.7
Cc1ccc(Sc2ncnc(N)c2[N+](=O)[O-])cc1	·	11.2	·	-2.8	·	·
COc1cc(C(=S)N2CCCC2)ccc1O	1.6	12.9	0.1	0.6	88.4*	-61.3
COc1ccc(-c2nc(CSCC(=O)N3CCN(c4cccc(C)c4)C(C)C3)c(C)o2)cc1OC (stereo unspecified)	0.6	5.3	0.3	-1.3	73.1*	37.2
CC(=O)c1cccc(NC(=O)N2CCCC2C(=O)Nc2ccccc2C)c1 (stereo unspecified)	0.4	-4.1	1	1.6	4.3	55.7*
CC(C)N(C(=O)CN1C(=O)NC2(CCCCCC2)C1=O)C(C)C	1.1	-4.4	1.1	0.1	-5.8	-10.4
COc1ccc(OC)c(NC(=O)CSc2nnc(CNC(=O)c3ccco3)o2)c1	0.7	3.9	0.9	-2.0	8.7	25.9
CCN1C(=O)C2(C(C#N)=C(N)Oc3c2c(C)nn3-c2ccccc2)c2ccccc21 (stereo unspecified)	0.2	19.5	0.4	-0.7	60.7*	79.4*
COc1cc(S(=O)(=O)Nc2ccccc2C)ccc1Cl	2*	14.6	0	-1.2	99.7*	-97.6
COc1ccc(S(=O)(=O)Cc2ccc(C(=O)NCc3cccnc3)o2)cc1	0.4	-4.7	0.1	-4.1	90.0*	57.9*
NNC(=O)c1ccc([N+](=O)[O-])c(CS(=O)(=O)c2ccc(Cl)cc2)c1	0.7	-4.9	0.3	5.2	74.8*	33.2
CCOC(=O)C1CCCN(C(=O)c2ccc(C)cc2O)C1 (stereo unspecified)	0.7	-9.0	0.2	-6.9	81.2*	25.2
CCn1c(CSc2nc3ccccc3s2)nnc1SCC(=O)c1ccc(O)cc1O	1.1	8.3	1.1	0.8	-14.2	-10.5
SMILES	CYP2C9 activ	CD11b adhes inh	CYP2C19 activ	CD11b adhes enh	CYP2C19 inh	CYP2C9 inhib
O=[N+]([O-])c1ccc(/C=N/NC(=S)Nc2ccccc2C(F)(F)F)o1	·	3.4	·	0.4	·	·
Cn1nc(C(=O)N2CCN(S(=O)(=O)c3ccccc3)CC2)c2ccccc2c1=O	1	1.5	1.1	-5.2	-6.2	1.8
CO/N=C/NC(=O)NOCc1ncc(C(F)(F)F)cc1Cl	1.2	4.3	0.6	-6.1	38.6	-18.5
Cc1onc(-c2ccccc2)c1C(=O)OCC(=O)c1ccccc1	0.5	-2.2	0.3	-0.7	69.3*	54.1*
O=S(=O)(NCc1ccccc1)c1cccc(S(=O)(=O)N2CCOCC2)c1	0.6	-4.8	0.4	11.1	63.7*	41.6
CCOC(=O)c1cnc(SCc2nc(N)nc(Nc3ccc(F)cc3)n2)nc1N	0.3	-9.9	0.3	1.7	72.4*	66.1*
CCOc1ccccc1NC(=O)Cn1c(=O)n(CCC(=O)NC2CCCC2)c(=O)c2ccccc21	0.3	-14.9	0.6	-1.3	39.8	73.5*
NC1=NC2(CCCCCC2)n2c(nc3ccccc32)N1	0.9	·	1	·	-0.3	5.1
Oc1ccccc1C1=Nc2ccccc2N=C(c2cccs2)C1	0.6	·	0.8	·	23.2	37.7
Nc1nc(NCc2ccco2)nn1-c1ccccc1	1	5.4	1	3.3	4.4	0.2
CC(/C=C/c1ccccc1)NC(N)=O (stereo unspecified)	0.4	-5.7	0.7	-7.6	32.2	60.9*
CCOc1cccc(C(=O)Nc2nnc(-c3ccco3)s2)c1	2.1*	11.2	0.8	-1.8	18.2	-105.2
Cc1nn(Cc2ccccc2)c(C)c1C(=O)OCC(=O)c1cc(C)n(C2CC2)c1C	1.4	23.4	0.7	2.0	26.1	-41.0
O=C1OCC(CO)(CO)N=C1NNc1ccccc1Cl	0.7	-38.3	0.5	-1.8	50.3*	28.5
CCOC(=O)c1c(CC(C)C)csc1NC(=O)CCl	0.4	3.0	0.8	-3.9	22.5	61.7*
CCC(C)NC(=O)CSc1ncccc1C(=O)O (stereo unspecified)	1	-2.2	1	-2.5	-3.6	1.7
O=C(NCCN=C1NS(=O)(=O)c2ccccc21)c1ccc2nccnc2c1	0.6	7.3	0.8	-4.0	21.7	36.6
O=S(=O)(c1ccccc1)c1nc(-c2cccs2)oc1NCC1CCCO1 (stereo unspecified)	1	6.1	0.9	-1.8	12.3	-2.2
COc1ccnc(Oc2ccc(C)cc2C)c1C#N	0.9	10.6	0.6	-4.5	38.8	7.9
Cc1ccc[n+](-c2[nH]c(=O)sc2/C=N/NC(=O)c2ccccc2[O-])c1	·	7.9	·	-2.8	·	·
